# In PubChem BioAssay (Tox21):
# Records with an inconclusive call do not appear. Calls of active or inactive are those of the source. The call rests on the fitted dose curve; in most records, active means well fitted inhibition curve with a large enough effect in the repeat runs; inconclusive means weak or mixed curves, or effect the other way; inactive means no such curve, though single readings can be large or run the other way.
# Target: Nuclear receptor subfamily 1 group I member 3 (Homo sapiens) (UniProt Q14994)
# Experiment: qHTS assay to identify small molecule antagonists of the constitutive androstane receptor (CAR) signaling pathway (AID 1224838);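 further: HepG2 cells stably expressing hCAR with CYP2B6 luciferase reporter stimulated by CITCO; nearly all actives have a fitted effect of over 40% in size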
# Conditions: HepG2-CYP2B6-hCAR luciferase, CITCO-stimulated, 24 h; series mostly up to 92.4 µM; activity, negative = inhibition: at the top concentration
# Text: U.S. Tox21 Program National Center for Advancing Translational Sciences [NCATS] NIH Chemical Genomics Center [NCGC] U.S. Environmental Protection Agency [EPA] National Institutes of Environmental Health Sciences [NIEHS] National Toxicology Program [NTP] U.S. Food and Drug Administration [FDA] Tox21 Assay Overview: The constitutive androstane receptor (CAR) is a nuclear receptor which regulates multiple drug metabolizing enzymes (DMEs) and transporters. Activating CAR will generally increase the transcription and subsequent translation of CYP2B6 and CYP3A4. These two DMEs represent about 50% of the drug metabolizing potential in the body. When CAR is deactivated, the metabolizing potential in the body will decrease, subsequently increasing the toxicity in the body or lowering the therapeutic potential of a pro-drug. Recently, there have also been studies performed indicating CARs role in energy metabolism and cancer therapy. Therefore, inhibiting CARs activity could have a potential effect on diabetes and cancer. Identifying environmental toxins and compounds which modulate CAR, through the use of the Tox21 10K compound collection, will be an important step in determining the toxicity and potential therapeutic effects these factors will have on the human body.
# Tox21 Assay Protocol Summary: A double-stable (hCAR and CYP2B6-2.2kb) transfected cell line, derived from human hepatoma (HepG2) cells, was utilized for the duration of the quantitative high-throughput screens. The HepG2-CYP2B6-hCAR cells suspended in DMEM culture medium supplemented with 10% FBS, 5 ug/mL blasticidin, 0.5 mg/mL geneticin, 100 U/mL penicillin and 100 ug/mL streptomycin were dispensed at 2500 cells/4 uL/well in 1536-well white solid bottom plates using a Multidrop Combi. After the assay plates were incubated at 37 C/5% CO2 for 4 hrs, 23 nL of compounds at 15 concentrations (from 5-48 columns) or positive control (from 1 to 4 columns) were transferred to the assay plates using a Pintool station. One uL of CITCO, was added using a Flying Reagent Dispenser to generate a final concentration of 50 nM CITCO inside each well. After a 24 hr incubation period at 37 C/5% CO2, four uL of ONE-Glo reagent was added into the assay plates using a Flying Reagent Dispenser. After a 30 min incubation period at room temperature, the luminescence intensity in the assay plates was measured using a ViewLux plate reader.
# On the % scale 0 is the no-effect control and ±100 the full control effect.
# Nuclear receptor subfamily 1 group I member 3 (Homo sapiens), sequence (Q14994 whole entry, looked up): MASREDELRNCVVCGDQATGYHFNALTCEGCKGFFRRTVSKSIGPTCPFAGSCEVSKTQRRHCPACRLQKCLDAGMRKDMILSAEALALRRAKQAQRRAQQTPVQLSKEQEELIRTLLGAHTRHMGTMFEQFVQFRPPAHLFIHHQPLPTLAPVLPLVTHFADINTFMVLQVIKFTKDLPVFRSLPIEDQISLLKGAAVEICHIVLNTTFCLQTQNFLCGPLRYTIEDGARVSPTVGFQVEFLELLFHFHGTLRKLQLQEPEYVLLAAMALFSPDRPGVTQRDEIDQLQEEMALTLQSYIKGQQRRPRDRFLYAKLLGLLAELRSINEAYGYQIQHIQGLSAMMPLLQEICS
row,Compound,"activity, negative = inhibition"
1,C[C@H]1CCC[C@H](O)CCCCCc2cc(O)cc(O)c2C(=O)O1,-23% (inactive)
2,ClC(Br)Br,-14.1% (inactive)
3,COc1ccc(C(=O)N2CCCC2=O)cc1,20.1% [at 42.5 µM] (inactive)
4,CCN(CC)CCOC(=O)C(C)(c1ccccc1)c1ccccc1,6.32% [at 42.5 µM] (inactive)
5,O=P(O)(Oc1ccccc1)Oc1ccccc1,-2.78% (inactive)
6,CCCSC(=O)Cl,10.4% (inactive)
7,CCCSP(=O)(OCC)Oc1ccc(Br)cc1Cl (stereo not given),38.8% [at 42.5 µM] (inactive)
8,CCOP(=S)(OCC)SCSc1ccc(Cl)cc1,25% (inactive)
9,Oc1c(Cl)cccc1Cl,19.2% (inactive)
10,Nc1cc(Cl)ccc1O,323% (inactive)
11,CC(C)(C)OC(=O)c1ncn2c1[C@@H]1CCCN1C(=O)c1c(Br)cccc1-2,42.4% [at 42.5 µM] (inactive)
12,Cc1ccccc1CO[C@@H]1C[C@@]2(C(C)C)CC[C@]1(C)O2,3.88% (inactive)
13,O=C(Cc1ccccc1)OCc1ccccc1,-28.7% (inactive)
14,ClCCCN1CCN(c2cccc(Cl)c2)CC1,17.7% [at 42.5 µM] (inactive)
15,CCN(Cc1ccc(Cl)nc1)/C(=C/[N+](=O)[O-])NC,4.04% [at 42.5 µM] (inactive)
16,CC(N)=S,-20.3% (inactive)
17,COP(=S)(OC)Oc1ccc(S(N)(=O)=O)cc1,7.49% [at 42.5 µM] (inactive)
18,C#CCN1C(=O)COc2cc(F)c(N3C(=O)C4=C(CCCC4)C3=O)cc21,71% (inactive)
19,O=C(O)c1ccc2[nH]cc(CCCCN3CC=C(c4ccccc4)CC3)c2c1,10.9% [at 42.5 µM] (inactive)
20,CC(CCc1ccccc1)NC(C)C(O)c1ccc(O)cc1 (stereo not given),23.9% [at 42.5 µM] (inactive)

row,Compound,"activity, negative = inhibition"
1,COc1cc(OC)nc(Sc2cccc(Cl)c2C(=O)O)n1,6.44% (inactive)
2,CC1(C)CON(Cc2ccccc2Cl)C1=O,87.9% (inactive)
3,CN(C)CCc1ccc(O)cc1,-3.43% [at 42.5 µM] (inactive)
4,[As]#[In],-0.681% (inactive)
5,CC(C)(C)C(=O)C(Oc1ccc(Cl)cc1)n1cncn1 (stereo not given),54.3% (inactive)
6,Cc1cnc[nH]1,7.1% (inactive)
7,COc1cc(OC)nc(Oc2cccc(Oc3nc(OC)cc(OC)n3)c2C(=O)O)n1,-2.92% (inactive)
8,N#CCBr,3.82% (inactive)
9,COC(=O)c1c(C(F)F)nc(C(F)(F)F)c(C2=NCCS2)c1CC(C)C,-7.58% (inactive)
10,Cc1ncc2n1-c1ccc(Cl)cc1C(c1ccccc1F)=NC2,26.5% [at 42.5 µM] (inactive)
11,CC(=O)CC(c1ccc(Cl)cc1)c1c(O)c2ccccc2oc1=O (stereo not given),6.98% (inactive)
12,O=[N+]([O-])c1cccc2cccnc12,119% (inactive)
13,COc1cc(OC)nc(NC(=O)NS(=O)(=O)c2ncccc2C(=O)N(C)C)n1,0.289% (inactive)
14,CNC(=O)Oc1cccc(C(C)C)c1,13.8% (inactive)
15,Cc1nnc2n1-c1sc(CCC(=O)N3CCOCC3)cc1C(c1ccccc1Cl)=NC2,2.96% [at 42.5 µM] (inactive)
16,CCCCOC(=O)c1ccccc1C(=O)O,-9.56% (inactive)
17,CCCCN(CCCCO)N=O,2.8% (inactive)
18,ClC(Cl)Br,-10.3% (inactive)
19,CC(Oc1ccc(Oc2ncc(C(F)(F)F)cc2Cl)cc1)C(=O)O (stereo not given),-19% (inactive)
20,COC(=O)c1ccccc1S(=O)(=O)NC(=O)Nc1nc(C)cc(C)n1,-1.9% (inactive)
